In PubChem BioAssay one finds composite z-score and z-score data, which are given here for five compounds.

Assay [1] is described as follows: anti-His antibody binders, primary screen, artefact control for SMM control protein annotation, biochemical, small-molecule microarray, 635 nm fluorescence (AID 1128).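 Further: score merges feature fluorescence with signal-to-noise for each printed compound spot.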 Particulars: anti-His Alexa647 antibody binding, higher = more signal.
The subject of assay [2] is Human papillomavirus type 1a E7 protein (residues 1-88). The assay is described as follows: HPV1a E7 small-molecule binders, primary screen, biochemical, small-molecule microarray, residues 1-88, 635 nm (AID 1129). The conditions noted are these: small-molecule microarray binding, fluorescence 635 nm; higher = more signal.
In assay [3] the target is Focal adhesion kinase 1 (Homo sapiens) (UniProt Q05397). Nature of the assay: small-molecule microarray binders of FAK, primary screen, biochemical, 635/667 nm fluorescence, BSA, DTT (AID 1130).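 Further: composite of spot emission at 667 nm and signal to noise over triplicate slides.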 The conditions noted are these: PTK2 binding, 635 nm fluorescence, higher = more signal.
Focal adhesion kinase 1 (Homo sapiens), sequence (Q05397 whole entry, looked up): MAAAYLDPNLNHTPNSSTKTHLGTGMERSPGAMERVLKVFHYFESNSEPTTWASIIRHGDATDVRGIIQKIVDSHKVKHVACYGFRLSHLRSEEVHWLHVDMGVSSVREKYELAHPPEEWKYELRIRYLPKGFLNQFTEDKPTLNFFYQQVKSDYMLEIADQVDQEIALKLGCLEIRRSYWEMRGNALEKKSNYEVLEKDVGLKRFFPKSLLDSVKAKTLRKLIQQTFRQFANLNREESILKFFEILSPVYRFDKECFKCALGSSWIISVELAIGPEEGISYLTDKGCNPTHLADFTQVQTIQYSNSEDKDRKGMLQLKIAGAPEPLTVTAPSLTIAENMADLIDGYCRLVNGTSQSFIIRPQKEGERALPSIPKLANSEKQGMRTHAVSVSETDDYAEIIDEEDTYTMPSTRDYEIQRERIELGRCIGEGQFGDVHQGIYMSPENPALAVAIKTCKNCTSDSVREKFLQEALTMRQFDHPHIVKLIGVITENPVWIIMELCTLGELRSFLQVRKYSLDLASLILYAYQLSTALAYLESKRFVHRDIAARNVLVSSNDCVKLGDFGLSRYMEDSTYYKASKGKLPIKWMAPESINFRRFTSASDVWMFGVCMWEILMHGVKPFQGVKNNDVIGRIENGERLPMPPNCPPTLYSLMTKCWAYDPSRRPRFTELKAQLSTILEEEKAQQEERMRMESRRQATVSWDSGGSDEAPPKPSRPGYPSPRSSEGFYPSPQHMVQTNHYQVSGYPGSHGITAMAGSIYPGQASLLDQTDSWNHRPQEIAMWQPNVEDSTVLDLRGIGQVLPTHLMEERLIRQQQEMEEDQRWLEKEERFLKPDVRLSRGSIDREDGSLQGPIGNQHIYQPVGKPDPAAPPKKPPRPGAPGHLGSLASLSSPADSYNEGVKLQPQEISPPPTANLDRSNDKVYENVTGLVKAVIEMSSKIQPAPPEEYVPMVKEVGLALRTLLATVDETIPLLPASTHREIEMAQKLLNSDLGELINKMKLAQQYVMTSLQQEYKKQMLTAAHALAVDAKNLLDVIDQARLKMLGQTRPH
Assay [4] relates to Fibrinogen (Alexa647-labelled). The assay is described as follows: fibrinogen binders on compound microarrays, profiling panel, artefact control for SMM control-protein annotation, biochemical, small-molecule microarray, 635/667 nm fluorescence (AID 1131).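 Further: z-score merges 667 nm fluorescence with per-spot signal-to-noise over triplicate slides.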 The conditions noted are these: fibrinogen-A647 binding fluorescence, higher = more signal.
In assay [5] the target is Follistatin (Homo sapiens) (UniProt P19883). The assay is described as follows: follistatin binders on small-molecule microarrays, primary screen, biochemical, small-molecule microarray, 635/667 nm fluorescence (AID 1132). Particulars: FST binding, 635 nm fluorescence, higher = more signal.
Follistatin (Homo sapiens), sequence (P19883 whole entry, looked up): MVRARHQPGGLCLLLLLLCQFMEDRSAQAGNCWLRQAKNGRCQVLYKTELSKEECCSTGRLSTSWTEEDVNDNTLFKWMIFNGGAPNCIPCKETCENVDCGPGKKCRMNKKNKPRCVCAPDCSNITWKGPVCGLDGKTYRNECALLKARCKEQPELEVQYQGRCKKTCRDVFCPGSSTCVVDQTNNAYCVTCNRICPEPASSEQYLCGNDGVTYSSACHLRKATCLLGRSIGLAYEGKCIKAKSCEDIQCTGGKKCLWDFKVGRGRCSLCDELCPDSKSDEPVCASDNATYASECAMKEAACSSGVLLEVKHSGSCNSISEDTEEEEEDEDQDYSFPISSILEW
Assay [6] deals with Fibroblast growth factor 2 (Homo sapiens) (UniProt P09038). Nature of the assay: FGF2 binders on small-molecule microarrays, primary screen, biochemical, small-molecule microarray, 635/667 nm fluorescence (AID 1133). The conditions noted are these: small-molecule microarray binding, FGF2, fluorescence 635/667; higher = more signal.
Fibroblast growth factor 2 (Homo sapiens), sequence (P09038 whole entry, looked up): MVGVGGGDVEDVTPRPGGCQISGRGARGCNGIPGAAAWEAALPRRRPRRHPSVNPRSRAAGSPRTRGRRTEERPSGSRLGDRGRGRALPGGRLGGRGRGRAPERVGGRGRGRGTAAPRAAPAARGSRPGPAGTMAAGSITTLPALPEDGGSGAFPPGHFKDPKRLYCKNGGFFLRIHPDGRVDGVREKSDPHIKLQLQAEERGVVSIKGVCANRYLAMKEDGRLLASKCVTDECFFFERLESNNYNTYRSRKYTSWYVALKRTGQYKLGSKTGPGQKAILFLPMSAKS
The nature of assay [7]: mitochondrial membrane potential change in A549 cells, profiling panel, cell-based, JC-1 fluorescence, basal, 24 h, 100 nL (AID 1138).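 Further: A549 lung adenocarcinoma cells under basal conditions with no added stimulus; test concentration not given here.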 Particulars: higher = more signal.
The next assay relates to Lefty1. The assay is described as follows: Lefty1 binders on small-molecule microarrays, primary screen, biochemical, small-molecule microarray, 635/667 nm fluorescence (AID 1139). The conditions noted are these: small-molecule microarray binding, fluorescence 635/667; higher = more signal.
Assay [8] has as its system wheat germ agglutinin (Triticum aestivum), Alexa647-labelled. The assay is described as follows: wheat germ agglutinin binders on compound microarrays, profiling panel, artefact control for SMM control-protein annotation, biochemical, small-molecule microarray, 635/667 nm fluorescence (AID 1140).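 Further: score merges 667 nm feature emission with signal to noise over triplicate slides.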 Particulars: WGA-A647 binding, 635 nm fluorescence, higher = more signal.
The target of assay [9] is Luciferin 4-monooxygenase (Photinus pyralis) (UniProt P08659). Nature of the assay: firefly luciferase enzyme inhibitors, primary screen, biochemical, luminescence, purified enzyme, 2006 set (AID 1141).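 Further: cell-free assay with purified firefly luciferase at 100 ng per well in PBS; test concentration not given here.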 Particulars: SteadyGlo luminescence, 30 min, higher = more signal, called active from +8 up or from −8 down.
Luciferin 4-monooxygenase (Photinus pyralis), sequence (P08659 whole entry, looked up): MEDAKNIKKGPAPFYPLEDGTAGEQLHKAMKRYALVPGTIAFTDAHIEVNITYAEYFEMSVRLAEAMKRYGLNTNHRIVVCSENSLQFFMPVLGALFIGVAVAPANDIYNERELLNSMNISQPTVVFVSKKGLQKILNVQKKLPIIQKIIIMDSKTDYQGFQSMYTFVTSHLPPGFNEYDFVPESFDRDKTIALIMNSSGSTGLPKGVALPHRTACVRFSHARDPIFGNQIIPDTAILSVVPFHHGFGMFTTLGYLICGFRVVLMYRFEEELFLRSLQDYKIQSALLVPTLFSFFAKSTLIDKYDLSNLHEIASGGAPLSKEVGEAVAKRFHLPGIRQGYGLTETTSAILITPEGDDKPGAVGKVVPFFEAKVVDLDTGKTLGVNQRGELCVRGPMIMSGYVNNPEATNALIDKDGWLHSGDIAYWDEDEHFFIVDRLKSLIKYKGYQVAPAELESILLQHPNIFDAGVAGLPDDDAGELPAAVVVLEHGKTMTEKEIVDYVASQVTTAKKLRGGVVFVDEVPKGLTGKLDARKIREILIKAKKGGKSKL
The test system of assay [10] is Wnt5a (protein binding on small-molecule microarray). Nature of the assay: Wnt5a binders on small-molecule microarray, primary screen, biophysical, 635/667 nm fluorescence (AID 1142).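 Further: fluorescence read at 667 nm with signal to noise per printed feature.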 The conditions noted are these: 635 nm fluorescence, higher = more signal.
Assay [11] can be described thus: cell viability in Huh7 cells, primary screen, cytotoxicity control for HCV replication inhibitor project, CellTiter-Glo luminescence, basal, 48 h (AID 1143).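 Further: Huh7 hepatoma cells carrying a hepatitis C replication reporter with no stimulus; test concentration not given here.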 The conditions noted are these: Huh7 HCV replicon, higher = more signal, called active from +8 up or from −8 down. Background: ATP-based viability assays read luminescence as a measure of living cells.
Assay [12] is described as follows: P. aeruginosa biofilm formation inhibitors, primary screen, PAO1 strain, BacTiter-Glo luminescence, LB-PBS (AID 1144). The conditions noted are these: 12 h, higher = more signal.
Assay [13] is described as follows: CREB reporter modulators without forskolin, primary screen, cell-based, PC12, CRE-LacZ reporter, unstimulated (AID 1145). The conditions noted are these: no forskolin, luminescence, 4.5 h, higher = more signal, called active from +8 up or from −8 down.
The nature of assay [14]: CREB reporter modulators under forskolin, primary screen, cell-based, PC12, CRE-LacZ reporter, forskolin-stimulated (AID 1146).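 Further: PC12 cells with 6xCRE LacZ reporter stimulated by forskolin 10 µM; beta-galactosidase reporter signal reflecting CREB driven transcription.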 Particulars: luminescence, 4.5 h, higher = more signal, called active from +8 up or from −8 down.
The target of assay [15] is Streptavidin (Streptomyces avidinii) (UniProt P22629). The assay is described as follows: streptavidin binders on small-molecule microarray, primary screen, artefact control for SMM compound annotation, biophysical, 635/667 nm fluorescence (AID 1147).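 Further: signal reflects streptavidin binding to arrayed compounds as a control protein.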 Particulars: streptavidin binding, higher = more signal.
Streptavidin (Streptomyces avidinii), sequence (P22629 whole entry, looked up): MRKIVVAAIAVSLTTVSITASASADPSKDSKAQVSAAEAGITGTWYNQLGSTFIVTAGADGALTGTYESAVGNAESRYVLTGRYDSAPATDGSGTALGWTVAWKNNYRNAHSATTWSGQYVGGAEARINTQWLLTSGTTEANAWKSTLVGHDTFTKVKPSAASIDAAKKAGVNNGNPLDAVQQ
Assay [16] can be described thus: small-molecule binders of probe aInhba, primary screen, biochemical, small-molecule microarray, 635/667 nm fluorescence (AID 1148).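 Further: score merges 667nm spot fluorescence with signal-to-noise for antibody binding to printed compounds.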 Particulars: higher = more signal.
Assay [17] deals with Torsin-1A (Homo sapiens) (UniProt O14656). The assay is described as follows: torsin A binders from cell lysate, primary screen, small-molecule microarray, wild-type, 635/667 nm (AID 1149). The conditions noted are these: COS7 hTOR1A-WT lysate, 635 nm fluorescence, higher = more signal.
Torsin-1A (Homo sapiens), sequence (O14656 whole entry, looked up): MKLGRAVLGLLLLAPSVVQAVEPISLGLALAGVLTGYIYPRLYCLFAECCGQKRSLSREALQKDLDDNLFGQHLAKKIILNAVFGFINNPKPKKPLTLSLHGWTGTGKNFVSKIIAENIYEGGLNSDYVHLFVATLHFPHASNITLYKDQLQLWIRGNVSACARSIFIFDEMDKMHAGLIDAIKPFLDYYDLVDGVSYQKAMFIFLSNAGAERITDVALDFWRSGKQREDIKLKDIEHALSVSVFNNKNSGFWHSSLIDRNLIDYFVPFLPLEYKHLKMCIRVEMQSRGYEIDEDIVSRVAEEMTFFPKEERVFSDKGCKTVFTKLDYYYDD
For assay [18] the target is unchanged. Nature of the assay: small-molecule binders of mutant TOR1A in lysate, primary screen, cell lysate, small-molecule microarray, COS7 lysate, 635/667 nm fluorescence (AID 1150).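 Further: score pools 667 nm emission and signal to noise measuring lysate protein binding.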 The conditions noted are these: COS7 hTOR1A mutant lysate, 635 nm fluorescence, higher = more signal.
For assay [19], the system named is Sonic hedgehog protein (Shh). Nature of the assay: small-molecule binders of Shh protein, primary screen, biochemical, small-molecule microarray, 635/667 nm fluorescence (AID 1151).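 Further: Shh protein binding to compounds spotted on small-molecule microarray slides; score combines spot fluorescence intensity with signal-to-noise across triplicate slides.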 Particulars: small-molecule microarray binding, 635 nm fluorescence; higher = more signal.

Activity calls are given as the source filed them. Unless noted, how the calls were made is not given here.

As for `Cc1ccc([C@H]2C(C(=O)O)=C[C@@H](C(C)C)N2S(=O)(=O)c2ccc(C)cc2)cc1`, the composite z-score in [1] is 1.96; in assay [2], 1.29; in assay [3] it was 1.3; in assay [4] it was 0.956; in assay [5] it was 0.126; in assay [6] it was -0.376. In addition, the composite z-score in the assay on Lefty1 is -0.297; in [8], 0.133; in assay [10], -0.167; in assay [15], 0.946; in assay [16], 0.0173; in the assay with Torsin-1A (Homo sapiens) [17], -0.165. The composite z-score with Torsin-1A (Homo sapiens) [18] was 0.28; in [19], -0.542. The z-score was -0.209 in assay [7]; 1.85 (inactive) in [9]; 0.0491 (inactive) in assay [11]; 0.633 (inactive) in assay [12]; -0.424 (inactive) in assay [13]; 1.01 (inactive) in assay [14].

Take `CCCCCN1CC=CC23O[C@@H]4C=CCCOC(=O)C4[C@H]2C(=O)N(CCCO)[C@@H]3C1=O` (stereo not given in full): the composite z-score was 0.199 in assay [1]; -0.388 in [2]; -0.572 in assay [3]; -0.677 in assay [4]; -0.182 in [5]; -0.311 in [6]. Besides, the composite z-score in the assay with Lefty1 was -0.364; in assay [8], 0.0083; in [10], -0.309; in assay [15], -0.559; in assay [16] it was -0.128; with Torsin-1A (Homo sapiens) [17], -0.0271. The composite z-score with Torsin-1A (Homo sapiens) [18] is -1.09; in assay [19], 0.4. Also, the z-score is -0.891 in assay [7]; 0.126 (inactive) in [9]; -2.45 (inactive) in [11]; -1.06 (inactive) in assay [12]; -0.492 (inactive) in assay [13]; -0.285 (inactive) in [14].

For the compound `C=CCC(OC(C)=O)[C@@H]1[C@@H](N(Cc2ccc(-c3ccccc3)cc2)C(=O)c2ccc(C)cc2)c2cc(OCCCO)ccc2N1C(=O)Cc1ccc(OC)cc1` (stereo not given in full), the composite z-score is -0.109 in assay [1]; -0.33 in assay [2]; -0.026 in assay [3]; 0.386 in assay [4]; 0.534 in [5]; -0.177 in assay [6]. For the same compound, the composite z-score in the assay on Lefty1 is 0.0835; in [8] it was 0.115; in [10], -0.0283; in [15] it was 1.36; in assay [16] it was -0.101; with Torsin-1A (Homo sapiens) [17] it was -0.691. In addition, the composite z-score in the assay with Torsin-1A (Homo sapiens) [18] is -0.0431; in [19], 0.726. Also, the z-score in assay [7] was 1.85; in [9] it was -1.58 (inactive); in assay [11], -0.536 (inactive); in assay [12], 0.307 (inactive); in assay [13], 0.904 (inactive); in assay [14], 0.429 (inactive).

With `CO[C@H]1O[C@H](CO)[C@@H](OC(=O)Nc2ccccc2-c2ccccc2)[C@H](OC(=O)Nc2ccccc2-c2ccccc2)[C@H]1OC(=O)Nc1ccccc1-c1ccccc1`, the composite z-score amounted to 2.54 in [1]; 1.27 in assay [2]; 0.464 in [3]; 1.02 in assay [4]; 1.3 in [5]; 1.63 in [6]. The composite z-score in the assay on Lefty1 came out at 0.644; in [8] it was 0.745; in assay [10], 0.764; in assay [15] it was 0.244; in [16] it was 0.243; with Torsin-1A (Homo sapiens) [17], 0.93. Further, the results for the composite z-score (in the assay with Torsin-1A (Homo sapiens) [18]; in assay [19]) were 0.885 and 1.61, respectively. Moreover, the z-score is 0.147 in [7]; -1.35 (inactive) in assay [9]; -3.73 (inactive) in [11]; -0.587 (inactive) in [12]; 1.65 (inactive) in assay [13]; -0.823 (inactive) in assay [14].

On to `[N-]=[N+]=Nc1ccccc1[C@H]1OC(c2ccc(OCCCO)cc2)=N[C@@]1(CCS(=O)(=O)c1ccccc1)C(=O)N1CCOCC1`, for which the composite z-score amounted to 2.83 in assay [1]; 1.26 in [2]; 1.32 in assay [3]; 1 in [4]; 1.3 in [5]; 1.73 in assay [6]. In addition, the composite z-score in the assay with Lefty1 is 0.225; in [8] it was 1.47; in assay [10], 1.48; in assay [15] it was 0.877; in assay [16] it was 0.496; in the assay with Torsin-1A (Homo sapiens) [17], 0.35. For the same compound, the composite z-score turned out to be 0.923 in the assay with Torsin-1A (Homo sapiens) [18] and 0.836 in assay [19]. The z-score in assay [7] is -0.218; in assay [9] it was -15 (active); in assay [11], -2.5 (inactive); in assay [12] it was 0.385 (inactive); in assay [13] it was 0.937 (inactive); in [14], 0.28 (inactive).
